BAZ2B inh: inhibitors of human BAZ2B bromodomain; 360,000 compounds, 4.4% hits; AlphaScreen BAZ2B-H3K14Ac peptide displacement; AID 504333; Potency, µM (top dose mostly 114 µM), for the others: at the highest dose activity change, negative = inhibition, hits mostly inhibitors; Q9UIF8; further: on the % scale 0 is the no-effect control and ±100 the full control effect; nearly all actives have a fitted effect of over 60% in size
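AlphaScreen displacement: compounds (up to 110uM) incubated 30 min at room temperature with a preformed 50 nM BAZ2B/50 nM biotinylated H3K14Ac peptide complex in PBS pH 7.4 with Tween-20. Donor and acceptor beads at 10 ug/mL final added, 20 min light-protected before reading.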
HP1b binding inh: blocks HP1-beta chromodomain binding to methylated histone tails; AlphaScreen HP1-beta / biotin-H3K9me3 peptide binding; AID 540317; 390,000 compounds, 0.56% hits; Potency, µM (top dose mostly 114 µM), inactives show at the top dose activity change, negative = inhibition, actives largely listed as inhibitors; further: nearly all actives have a fitted effect of over 70% in size
Target sequence (P83916 whole entry, looked up): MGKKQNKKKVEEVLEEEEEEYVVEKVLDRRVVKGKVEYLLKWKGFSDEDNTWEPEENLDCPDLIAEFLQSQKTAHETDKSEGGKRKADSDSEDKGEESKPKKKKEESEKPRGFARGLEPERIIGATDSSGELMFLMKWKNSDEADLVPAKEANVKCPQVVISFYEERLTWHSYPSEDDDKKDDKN
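AlphaScreen: HP1-beta (50 nM) preformed 30 min with biotin-H3(1-18)K9me3 peptide (50 nM) in PBS pH 7.4, 0.01% Tween-20. Compound added for 30 min at RT, then streptavidin donor/nickel chelate acceptor beads (10 ug/mL) for 30 min.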
JMJD2A Tudor: blocks the human JMJD2A Tudor domain. AlphaScreen JMJD2A-Tudor / H3K4me3 peptide binding. Potency, µM (series often up to 114 µM), for inactives: at the highest dose activity change, negative = inhibition, actives largely listed as inhibitors. O75164. 390,000 compounds, 4.4% hits; further: on the % scale 0 is the no-effect control and ±100 the full control effect; nearly all actives have a fitted effect of over 50% in size
L3MBTL1 block: L3MBTL1 (human) inhibition | Q9Y468 | AlphaScreen L3MBTL1–H3K9me1 peptide binding | Potency, µM (series often up to 57.1 µM), without a hit: top-dose activity, negative = inhibition, actives largely listed as inhibitors | 230,000 compounds, 0.66% hits; further: on the % scale 0 is the no-effect control and ±100 the full control effect; nearly all actives have a fitted effect of over 60% in size
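AlphaScreen assay: L3MBTL1 (50 nM final) was preincubated 30 min at room temperature with biotinylated H3(1-15)K9me1 peptide (75 nM final), then 30 min with library compounds; streptavidin donor and nickel chelate acceptor beads (10 ug/mL final) added, 30 min dark.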
G9a block: inhibitors of human histone lysine methyltransferase G9a. G9a H3K9 monomethylation, AlphaScreen, 2 h. 350,000 compounds, 8.8% hits. AID 504332. Potency, µM (highest dose often 102 µM), without a hit: at the top dose activity, negative = inhibition, hits mostly inhibitors; further: on the % scale 0 is the no-effect control and ±100 the full control effect; nearly all actives have a fitted effect of over 75% in size
Target sequence (Q96KQ7 913-1193 limits assumed): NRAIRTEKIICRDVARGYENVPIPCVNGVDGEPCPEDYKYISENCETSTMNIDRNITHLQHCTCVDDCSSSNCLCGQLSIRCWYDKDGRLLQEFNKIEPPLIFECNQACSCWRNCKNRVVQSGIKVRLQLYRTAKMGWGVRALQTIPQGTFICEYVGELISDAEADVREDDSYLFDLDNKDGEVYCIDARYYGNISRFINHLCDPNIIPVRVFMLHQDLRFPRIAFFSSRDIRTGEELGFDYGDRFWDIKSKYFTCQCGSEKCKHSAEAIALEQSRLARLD
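G9a (20 nM) was preincubated 15 min with compound, then reacted 2 h at room temperature with 500 nM biotin-H3K9 peptide and 20 µM SAM. Monomethyl-H3K9 detected by AlphaScreen using anti-H3K9me1 antibody.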
* hit, by the source's call; ? = inconclusive; / = no result given; [ ] = another dose, or the depositor's remark. Only some compounds are listed: those with a hit (about 11% of all), similar ones and a draw of the others. The call rests on the fitted dose curve; in most records, active means well fitted inhibition curve with a large enough effect; inconclusive means small, poorly fitted or top-dose-only effect; inactive means no such curve, though single readings can be large or run the other way. Potency means the concentration at half of the fitted maximal effect.

SMILES	BAZ2B inh	HP1b binding inh	JMJD2A Tudor	L3MBTL1 block	G9a block
COC(=O)C1=C(C)N(c2ccc(C)cc2)/C(=C/c2cccs2)C1=O	7%	47%	-22%[57.1 µM]	-4%	-3%[59 µM]
C/C(=N\NC(=O)c1ccccc1Cl)c1ccccn1	32µM*	30%	56µM*	/	17%
Cc1ccc(S(=O)(=O)c2nc(N3CCOCC3)sc2Cl)cc1	-15%	55%	-1%	0%	6.3µM*
COc1ccccc1C(=O)NN1C(=O)/C(=C/c2cccn2C)SC1=S	8.9µM*	/	/	26%	/
CCCCNC(=O)CSc1ccc(S(=O)(=O)N2CCOCC2)cn1	-5%	23%	-17%	-2%	-46%[59 µM]
CN1C(=O)c2oc3ccc(Br)cc3c(=O)c2C1c1ccncc1 (stereo not drawn)	4%	/	/	6%	16µM*
NC(=S)N=Nc1c(O)n(Cc2ccc(F)cc2)c2ccccc12	11%	27%	-19%	-1%	6%
O=C1/C(=C/c2ccccn2)SC(=S)N1c1ccc(O)cc1	-28%	6%	-30%	-17%	?
Cc1ccc(/C=C2\Sc3ccccc3C2=O)s1	8.9µM*	-16%	-27%	-20%	12%[0.501 µM]
O=C(c1cc(C2CC2)nn1-c1ccccc1)N1CCN(c2ccc(O)cc2)CC1	?	71µM*	32µM*	-17%	2.8µM*
CC(C)(C)c1ccc(NC(=O)C2=CC=CN3CCS(=O)(=O)N=C23)cc1	4%	24%	-10%	-1%	5%[2.33 µM]
Fc1ccc(NC(=S)NN=C2CCCCCC2)cc1	?	-24%	56µM*	-11%	35µM*
COc1ccccc1OCCn1c(=O)n(C)c2ccccc21	-29%	35%	-3%	1%	39%[12.7 µM]
COc1cccc(N2C(=O)CSC23C(=O)N(CC(=O)Nc2cccc(Cl)c2)c2ccccc23)c1 (stereo not drawn)	1%[57.1 µM]	13%	-20%	/	?
CS(=O)(=O)c1ccc2nc(NC(=O)c3ccccc3Br)sc2c1	-2%	34%	-8%	3%	50µM*
c1ccc(CSc2ccc(-c3ccccn3)nn2)cc1	6.3µM*	27%	7.9µM*	/	-39%
COc1ccc(CCNCC(=O)N2C(C)CCCC2C)cc1OC (stereo not drawn)	79µM*	?	0.79µM*	3%	-10%
Cc1cccc(-c2noc(-c3cc(C(C)C)[nH]n3)n2)c1	14%	25%	-6%	/	-16%[59 µM]
Cc1ccc(Nc2ncc3c(n2)CC(c2ccco2)CC3=O)c(C)c1 (stereo not drawn)	0%	4%	-26%	-6%	50µM*
Cc1sc(NC(=O)c2ccco2)c(C(Nc2ccccn2)c2ccccc2)c1C (stereo not drawn)	-36%	-20%	-42%	-1%	45µM*
Cc1ccc(S(=O)(=O)N2CCCC2C(=O)OCc2ccco2)cc1 (stereo not drawn)	50µM*	5%	56µM*	/	?
CCc1ccc2oc(-c3cc(N)ccc3Cl)nc2c1	?	7%	-5%	/	-20%[12.7 µM]
Cc1ccc(NC(=O)CNc2ccccc2N2CCCC2=O)cc1S(=O)(=O)N1CCCCC1	-35%	-3%	-30%	-3%	3.2µM*
O=c1c(C=Nc2ccc(Cl)cc2)c[nH]n1-c1cccc(Cl)n1	-6%	18%	25µM*	6%	-17%[12.7 µM]
COc1ccccc1CNC(=O)c1ccc(-c2nc(CS(=O)c3ccc(C)cc3)c(C)o2)cc1 (stereo not drawn)	-19%	23%	-20%	/	?
SMILES	BAZ2B inh	HP1b binding inh	JMJD2A Tudor	L3MBTL1 block	G9a block
Cc1ccccc1NC(=O)c1sc2nc(N3CCOCC3)c3c(c2c1N)CC(C)(C)OC3	-6%	46%	-4%	/	?
Cc1ccc(C(=O)O)cc1N1C(=O)c2cccc3c([N+](=O)[O-])ccc(c23)C1=O	50µM*	-16%	56µM*	22µM*	25µM*
Cc1cc(C)c(C(=O)C(C)OC(=O)c2ccccn2)cc1C (stereo not drawn)	79µM*	9%	50µM*	/	?
Cc1cc(OCC(=O)Nc2ccc(S(=O)(=O)N3CCN(C)CC3)cc2)ccc1Cl	4%	51%	-3%	2%	?
COC(Cc1n[nH]c(=S)n1-c1ccccc1)OC	-5%	26%	18µM*	8%	-15%[59 µM]
COCCn1nnnc1C(c1cc2cc(OC)c(OC)cc2[nH]c1=O)N1CCN(c2ccc(O)cc2)CC1 (stereo not drawn)	28µM*	?	56µM*	32%	/
O=C(O)C1Cc2[nH]cnc2C(c2ccccc2O)N1 (stereo not drawn)	0%	18%	89µM*	4%	17%[59 µM]
COc1cccc(-c2sc3ccc(OC)cc3c2-c2ccc(OCCN3CCOCC3)cc2)c1	/	-7%	?	-11%	/
C=CCNC(=S)N1CCN(Cc2ccc3c(c2)OCO3)CC1	50µM*	?	14µM*	34%[2.29 µM]	-6%[0.501 µM]
O=C(NCc1cccnc1)c1ccc(-c2ccccc2[N+](=O)[O-])o1	-2%	20%	-1%	0%	-1%[59 µM]
O=C(CCC(=O)N(CC(=O)NC1CCCC1)Cc1cccs1)Nc1nccs1	-15%	-13%	-8%	3%	1%
COc1cccc(NC(=O)CSc2nnc(-c3ccoc3C)n2C)c1	3%	9%	5%	/	-14%
N#Cc1nc(-c2ccc(OCc3ccc(Cl)cc3)cc2)oc1N1CCCC1	/	22%[57 µM]	1%[57.1 µM]	/	/
CC(=O)c1c(C)[nH]c(C(=O)CSc2nnc(-c3ccc(Cl)cc3)n2CC2CCCO2)c1C (stereo not drawn)	-10%	9%	79µM*	/	50µM*
Cc1ccc2nc(COc3ccccc3NC(=O)c3ccc(F)cc3)cc(=O)n2c1	3%	18%[57 µM]	-12%	/	5%[59 µM]

Source: PubChem BioAssay (National Center for Advancing Translational Sciences (NCATS))
